# Where “and” joins values, the source holds several entries; their conditions need not be identical. Equal values may be shown once. Records with an inconclusive call do not appear. Entries that show only a call come without a potency. Calls of active or inactive are those of the source. Unless noted, calls follow the shape of the dose curve; as a rule, active = well fitted curve in the direction sought with a large enough effect; inconclusive = small, poorly fitted or top-dose-only effect, or another doubt; inactive = no such curve, though single readings can be large; an effect the other way counts as inactive or inconclusive.
# Legend:
# [1] = target: Cytochrome P450 3A4 (Homo sapiens) (UniProt P08684); test: qHTS Assay for Inhibitors and Substrates of Cytochrome P450 3A4 (AID 884); also: nearly all actives have a fitted effect of over 50% in size; also: potency is read from the fitted curve at half-maximal effect
# Outline: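 20 nM human CYP3A4 with 25 uM Luciferin-PPXE (at KM) in 200 mM KPO4, preincubated 10 min with compound; NADPH regeneration started a 60 min RT reaction. Luciferin detected by luminescence, normalized to 57 uM ketoconazole as full inhibition.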
# [2] = Confirmation and Secondary Assay for Modulators of Hemoglobin Beta Chain Splicing at IVS2 654 locus (AID 910);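 also: HeLa cells stably carrying EGFP split by mutant beta-globin IVS2-654 intron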
# Outline: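 HeLa cells stably expressing EGFP interrupted by β-globin IVS2-654 intron, seeded overnight in Opti-MEM/2% FCS, then treated 2 days at 37 °C. Restored splicing read as total peak GFP intensity per well by laser scanning cytometry (488 nm excitation, 500–520 nm emission); 500 nM antisense PNA as control.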
# [3] = Confirmation and Secondary Assay for Modulators of Hemoglobin Beta Chain Splicing at IVS2 705 locus (AID 930);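 also: GFP fluorescence per well restored by corrected splicing of the IVS2-705 intron in EGFP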; also: potency is read from the fitted curve at half-maximal effect
# Outline: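 HeLa EGFP-705 reporter; 500 cells/well, o/n 37C 5% CO2; cpd 2 d; 488 ex/500-520 em laser scan; total peak GFP intensity/well. Ref: 500 nM […] antisense PNA.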
# [4] = qHTS Assay for Lipid Storage Modulators (AID 1519; calls by dose curve); details: Drosophila S3 cells, BODIPY lipid droplet/cell ratio, laser cytometry, cells loaded with oleic acid; for activity change, negative = inhibition: at 57.5 µM (top of the series)
# Outline: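 Cells seeded at 5,000 per well were treated with compounds over a concentration series and loaded with oleic acid (400 uM, as added). Lipid droplet fluorescence (488 nm excitation, 500-530 nm channel) was read by laser-scanning cytometry and normalized to 20 uM Triacsin C.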
# [5] = target: Ubiquitin carboxyl-terminal hydrolase 1 (Homo sapiens) (UniProt O94782); test: Inhibitors of USP1/UAF1: Pilot qHTS (AID 504865);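 also: rhodamine fluorescence freed from ubiquitin-rhodamine substrate followed over time; top concentration of the series differs between compounds; nearly all actives have a fitted effect of over 35% in size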
# Outline: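 Enzyme-free wells gave the negative control, while test wells held 1nM USP1/UAF1 preincubated with compound for 15 min at room temperature. Ub-Rho at 150nM final started the reaction, and fluorescence at 480/540 nm was recorded kinetically.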
# [6] = target: Cytochrome P450 3A4 (Homo sapiens) (UniProt P08684); test: qHTS Assay for Activators of Cytochrome P450 3A4 (AID 885); also: nearly all actives have a fitted effect of over 65% in size
# Outline: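 Quantitative HTS format: compounds preincubated with 20nM human CYP3A4 and Luciferin-PPXE substrate at KM, reaction started by NADPH regeneration, stopped after 60 min, luciferase luminescence read 20 min later.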
# [7] = measured here: cell count channel max response
# [8] = measured here: lipid channel max response
# Chain of Ubiquitin carboxyl-terminal hydrolase 1 (Homo sapiens) (O94782 whole entry, looked up): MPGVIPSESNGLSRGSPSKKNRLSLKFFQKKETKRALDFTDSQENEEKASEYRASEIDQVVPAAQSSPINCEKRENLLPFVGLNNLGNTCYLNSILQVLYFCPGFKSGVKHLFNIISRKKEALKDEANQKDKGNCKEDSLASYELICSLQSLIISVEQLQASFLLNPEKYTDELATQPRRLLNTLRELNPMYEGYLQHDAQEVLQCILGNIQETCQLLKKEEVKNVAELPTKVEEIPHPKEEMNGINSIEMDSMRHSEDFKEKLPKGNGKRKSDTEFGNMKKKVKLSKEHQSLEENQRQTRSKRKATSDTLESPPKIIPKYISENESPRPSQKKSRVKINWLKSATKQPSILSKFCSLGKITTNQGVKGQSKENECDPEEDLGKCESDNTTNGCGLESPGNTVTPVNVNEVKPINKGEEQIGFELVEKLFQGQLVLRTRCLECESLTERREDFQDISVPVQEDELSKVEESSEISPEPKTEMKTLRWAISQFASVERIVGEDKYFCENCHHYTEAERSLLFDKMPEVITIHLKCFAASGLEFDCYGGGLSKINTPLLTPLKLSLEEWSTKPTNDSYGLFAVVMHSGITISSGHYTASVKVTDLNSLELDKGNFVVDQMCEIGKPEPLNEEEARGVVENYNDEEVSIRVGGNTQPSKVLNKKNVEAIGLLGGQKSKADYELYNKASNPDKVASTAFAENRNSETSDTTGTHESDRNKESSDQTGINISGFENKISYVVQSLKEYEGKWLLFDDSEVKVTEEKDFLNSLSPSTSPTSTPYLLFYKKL
# Chain of Cytochrome P450 3A4 (Homo sapiens) (P08684 whole entry, looked up): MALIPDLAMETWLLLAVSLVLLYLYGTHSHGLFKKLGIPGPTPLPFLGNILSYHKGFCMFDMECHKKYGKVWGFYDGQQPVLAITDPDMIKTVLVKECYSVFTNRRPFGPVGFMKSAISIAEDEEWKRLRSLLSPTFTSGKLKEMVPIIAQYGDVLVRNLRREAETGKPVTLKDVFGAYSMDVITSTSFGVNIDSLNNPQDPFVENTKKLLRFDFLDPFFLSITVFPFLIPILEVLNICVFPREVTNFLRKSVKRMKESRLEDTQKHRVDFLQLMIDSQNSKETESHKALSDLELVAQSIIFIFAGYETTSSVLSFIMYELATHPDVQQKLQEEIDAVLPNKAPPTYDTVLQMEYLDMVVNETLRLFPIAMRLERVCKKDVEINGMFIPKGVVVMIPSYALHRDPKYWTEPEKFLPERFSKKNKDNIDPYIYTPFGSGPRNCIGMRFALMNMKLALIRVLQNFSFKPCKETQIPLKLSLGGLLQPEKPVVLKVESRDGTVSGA
SMILES,Potency [1],Potency [2],Potency [3],"activity change, negative = inhibition [4]","max response [4, 7]","max response [4, 8]",Potency [5],Potency [6]
O=C1CCCC2C3CC(CN12)C1CCCCN1C3 (centres undefined),inactive,inactive,inactive,6.45% (inactive),7.08%,15%,inactive,
C/C=C(/C)C(=O)OC1CC[C@]2(C)C3CCC4[C@]5(O)CC(O)[C@]6(O)C(CN7CC(C)CCC7[C@]6(C)O)[C@]5(O)C[C@@]42O[C@]13O (some centres undefined),inactive,inactive,inactive,5.46% (inactive),6.5%,12.3%,inactive,
C[C@]12CCC3C(C=CC4=CC(=O)CC[C@]43C)C1CC[C@]2(O)CCC(=O)O (some centres undefined),inactive,inactive,,1.44% (inactive),28.8%,34.1%,inactive,
COc1cc2c(c(OC)c1OC)-c1ccc(O)c(=O)cc1C(NC(C)=O)CC2 (centres undefined),inactive,inactive,inactive,7.7% (inactive),16.6%,36.3%,inactive,
CNC1[C@@H](O)C(OC2C(N)C[C@H](N)[C@@H](O[C@@H]3OC(C(C)O)C(O)C(O)C3N)C2O)OC[C@]1(C)O (some centres undefined),20 µM (active),inactive,inactive,8.52% (inactive),15%,24.5%,inactive,inactive
CC(N)[C@H](O)c1ccccc1 (some centres undefined),inactive,inactive,inactive,2.72% (inactive),12.8%,19.5%,inactive,
CN1C2CC3CC1C(O3)C2O (centres undefined),inactive,inactive,inactive,1.96% (inactive),-4.71%,-5.52%,inactive,
COC1=CC2C3Cc4ccc(OC)c(O)c4[C@]2(CCN3C)CC1=O (some centres undefined),inactive,inactive,inactive,4.04% (inactive),-5.63%,0.618%,inactive,
NC(CO)Cc1ccccc1 (centres undefined),,inactive,inactive,8.6% (inactive),17.3%,29%,inactive,
CC(=O)C1CC[C@H]2C3CC[C@@H]4CC(O)CC[C@@]4(C)C3CC[C@]12C (some centres undefined),inactive,,inactive,12.3% (inactive),9.69%,25.9%,inactive,
C[C@@]12CCC(O)C[C@H]1CCC1C2CC[C@]2(C)C(=O)CCC12 (some centres undefined),,inactive,,1.65% (inactive),7%,9.46%,inactive,inactive
CCOC(=O)C1C(C=C(C)C)C1(C)C (centres undefined),inactive,,inactive,2.84% (inactive),-1.43%,3.02%,inactive,
CC1C(=O)OC2CCN3CC=C(COC(=O)[C@](C)(O)[C@]1(C)O)C23 (some centres undefined),,inactive,inactive,5.81% (inactive),-2.74%,4.32%,inactive,
CC1CC(O)[C@]2(O)[C@]13CC(=O)OC[C@@]2(C)[C@@](C)(O)C(=O)C3 (some centres undefined),,inactive,inactive,1.46% (inactive),13.4%,16.3%,inactive,inactive
N#CC(O[C@@H]1OC(COC2OC(CO)C(O)C(O)[C@@H]2O)C(O)C(O)C1O)c1ccccc1 (some centres undefined),,inactive,,2.68% (inactive),-0.407%,5.27%,inactive,
NNCc1ccccc1,,inactive,inactive,14.8% (inactive),5.74%,20.3%,inactive,inactive
C[C@]12CCC3C(CC[C@]4(O)CC(O)CC[C@@]34C=O)[C@]1(O)CCC2C1=CC(=O)OC1 (some centres undefined),,inactive,inactive,-3.74% (inactive),12.5%,11%,inactive,
COC(=O)COc1ccc(Cl)cc1Cl,,inactive,inactive,8.24% (inactive),0.885%,8.23%,inactive,
CC(=O)OC1C2C(OC(=O)Cc3ccccc3)C(C)CC2(OC(C)=O)C(=O)/C(C)=C/C2C(CC[C@@]13CO3)C2(C)C (some centres undefined),,inactive,inactive,-0.982% (inactive),-2.07%,-2.51%,inactive,inactive
CC1C(=O)OC2C1CC[C@@]1(C)C=CC(=O)[C@@]3(C)O[C@@]213 (some centres undefined),,,inactive,3.63% (inactive),-6.2%,2.49%,inactive,inactive
N#C/C(=C\c1ccc(O)cc1)C(=O)O,,,inactive,4.55% (inactive),8.92%,15.9%,inactive,inactive
CC(C)(O)C1C2OC(=O)C1[C@]1(O)CC3O[C@@]34C(=O)OC2[C@@]14C (some centres undefined),,inactive,inactive,4.81% (inactive),5.32%,12.9%,inactive,
O=c1ccc2cc(O[C@H]3OC(CO)C(O)C(O)C3O)c(O)cc2o1 (some centres undefined),,inactive,inactive,5.45% (inactive) and 5.34% (inactive),5.76% and 15.4%,15.3% and 32.6%,inactive,
O=C1CC2OCC=C3CN4CC[C@@]56c7ccccc7N1C5C2C3CC46 (some centres undefined),,inactive,,-0.509% (inactive),17.9%,21.5%,inactive,
CC1OC(O[C@@H]2C(O)CC(O[C@@H]3C(O)C[C@@H](OC4CC[C@]5(C)[C@H](CC[C@H]6[C@@H]5CC[C@]5(C)C(C7=CC(=O)OC7)C(O)C[C@@]65O)C4)OC3C)OC2C)CC(O)C1O (some centres undefined),inactive,,1 µM (active),10.1% (inactive),12.5%,20.2%,inactive,

# — PubChem BioAssay (NCATS)
